From PubChem BioAssay (Tox21)
Records with an inconclusive call do not appear. Entries that show only a call come without a potency. Active and inactive are the calls of the source. Calls follow the shape of the full dose curve.

target: Beta-2 adrenergic receptor (Homo sapiens) (UniProt P07550); assay: Adrenergic beta2 receptor (ADRB2) small molecule antagonists, cell-based qHTS assay (AID 1963592); conditions: CHO-ADRB2 cells, isoproterenol-stimulated cAMP HTRF ratio, 0.5 h; series mostly up to 92.4 µM; also: nearly all actives have a fitted effect of over 50% in size
Sequence (P07550 whole entry, looked up): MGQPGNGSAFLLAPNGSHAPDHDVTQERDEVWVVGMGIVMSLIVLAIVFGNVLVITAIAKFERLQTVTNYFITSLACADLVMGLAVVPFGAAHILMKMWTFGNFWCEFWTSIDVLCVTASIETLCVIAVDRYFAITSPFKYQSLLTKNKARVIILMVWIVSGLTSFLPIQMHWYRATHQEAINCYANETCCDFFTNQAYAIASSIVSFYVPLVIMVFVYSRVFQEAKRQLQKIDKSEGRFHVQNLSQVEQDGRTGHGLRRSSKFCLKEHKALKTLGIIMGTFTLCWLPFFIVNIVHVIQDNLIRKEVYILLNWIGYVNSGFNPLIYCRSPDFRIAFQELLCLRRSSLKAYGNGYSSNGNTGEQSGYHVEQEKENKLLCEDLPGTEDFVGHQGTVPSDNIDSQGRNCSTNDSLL
How it was run: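 Cells (CHO, stable ADRB2 overexpression) incubated 18-20hr at 37C; compounds added from DMSO; agonist mix (1nM isoproterenol, 100uM IBMX, 25uM Ro-20-1724) added; 0.5hr RT; d2-cAMP and anti-cAMP-cryptate added; 1hr RT; 665/615 nm read.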

Structure (SMILES) | Potency | activity change, negative = inhibition
COc1ccc(C(=O)/C(Br)=C\C(=O)O)cc1 | inactive | –
COc1ccc(-c2cc(=S)ss2)cc1 | inactive | –
O=C(CCCCCCC(=O)Nc1ccccc1)NO | inactive | –
O=c1[nH]c2ccccc2n1CCCN1CCN(C(c2ccccc2)c2ccccc2)CC1 | inactive | –
COc1cc(Nc2c(C#N)cnc3cc(OCCCN4CCN(C)CC4)c(OC)cc23)c(Cl)cc1Cl | inactive | –
CCCC(=O)O[C@]1(C(=O)CCl)[C@@H](C)C[C@H]2[C@@H]3CCC4=CC(=O)C=C[C@]4(C)[C@@]3(F)C(=O)C[C@@]21C | inactive | –
Cc1cccc(O)c1N | inactive | –
Cc1cc(O)c2c(c1)C(=O)c1cc(O)cc(O)c1C2=O | inactive | –
CCCCCCCC/C=C/CCCCCCCC1=NCCN1CCO | inactive | –
CC1=NN(c2cc(Cl)c(S(=O)(=O)O)cc2Cl)C(=O)C1N=Nc1ccc(S(=O)(=O)O)cc1 (stereo unspecified) | inactive | –
C(=C(c1ccccc1)c1ccccc1)c1ccccc1 | inactive | –
O=C1c2ccccc2C(=O)c2c(O)c(O)cc(O)c21 | inactive | –
CCOc1ccc2nc3cc(N)ccc3c(N)c2c1 | inactive | –
CC1=NN(c2ccc(S(=O)(=O)O)cc2)C(=O)C1N=Nc1ccccc1 (stereo unspecified) | inactive | –
CNCC[C@@H](Oc1ccccc1C)c1ccccc1 | inactive | –
COc1cc([N+](=O)[O-])ccc1N | inactive | –
Cc1c(C(=O)NN2CCCCC2)nn(-c2ccc(Cl)cc2Cl)c1-c1ccc(Cl)cc1 | inactive | –
CSc1ccc(/C=C2/C(C)=C(CC(=O)O)c3cc(F)ccc32)cc1 | inactive | –
CC(C)C(OC(=O)c1ccccc1)C(C)(C)COC(=O)c1ccccc1 (stereo unspecified) | inactive | –
CN(C)C(=O)NC1(c2ccccc2)CCN(CCC[C@]2(c3ccc(Cl)c(Cl)c3)CCCN(C(=O)c3ccccc3)C2)CC1 | – | 9.65% [at 19 µM] (inactive)
Clc1ccc(Cn2c(CN3CCCC3)nc3ccccc32)cc1 | inactive | –
O=C1CCCCCN1SSN1CCCCCC1=O | inactive | –
CC(COc1ccc(C(C)(C)C)cc1)OS(=O)OCCCl (stereo unspecified) | inactive | –
c1ccc(-c2ccc(C(c3ccccc3)n3ccnc3)cc2)cc1 (stereo unspecified) | inactive | –
Cc1onc(-c2c(Cl)cccc2Cl)c1C(=O)N[C@@H]1C(=O)N2[C@@H]1SC(C)(C)[C@@H]2C(=O)O | inactive | –
Cc1ccc(N/N=c2\c(=O)cc/c(=N\Nc3ccc(S(=O)(=O)O)cc3)c2=O)c(C)c1 | inactive | –
CCCCC(CC)CN1CN(CC(CC)CCCC)CC(C)(N)C1 (stereo unspecified) | inactive | –

target: Beta-2 adrenergic receptor (Homo sapiens) (UniProt P07550); assay: Adrenergic beta2 receptor (ADRB2) small molecule agonists, cell-based qHTS assay (AID 1963593); conditions: CHO-ADRB2 cells, cAMP HTRF, 30 min; series mostly up to 92.4 µM;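 also: CHO cells stably overexpressing human ADRB2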
How it was run: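 CHO cells stably over-expressing ADRB2 were plated overnight at 37C, then dosed with compounds plus a stimulation mix containing 100uM IBMX and 25uM Ro-20-1724 for 0.5hr at room temperature. cAMP was measured by HTRF competition, 1hr.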

Structure (SMILES) | Potency | activation
COc1ccc(C(=O)/C(Br)=C\C(=O)O)cc1 | inactive | –
COc1ccc(-c2cc(=S)ss2)cc1 | inactive | –
O=C(CCCCCCC(=O)Nc1ccccc1)NO | inactive | –
Cc1ccc(O)c(C(C)(C)C)c1 | inactive | –
COc1cc(Nc2c(C#N)cnc3cc(OCCCN4CCN(C)CC4)c(OC)cc23)c(Cl)cc1Cl | inactive | –
N[C@@H](C(=O)N[C@@H]1C(=O)N2C(C(=O)O)=C(Cl)CS[C@H]12)c1ccccc1 | – | -30.9% [at 8.39 µM] (inactive)
CCCC(=O)O[C@]1(C(=O)CCl)[C@@H](C)C[C@H]2[C@@H]3CCC4=CC(=O)C=C[C@]4(C)[C@@]3(F)C(=O)C[C@@]21C | inactive | –
Cc1cc(O)c2c(c1)C(=O)c1cc(O)cc(O)c1C2=O | inactive | –
CC1=NN(c2cc(Cl)c(S(=O)(=O)O)cc2Cl)C(=O)C1N=Nc1ccc(S(=O)(=O)O)cc1 (stereo unspecified) | inactive | –
O=C1c2ccccc2C(=O)c2c(O)c(O)cc(O)c21 | inactive | –
COc1cc([N+](=O)[O-])ccc1N | inactive | –
CC(C)C(OC(=O)c1ccccc1)C(C)(C)COC(=O)c1ccccc1 (stereo unspecified) | inactive | –
CN(C)C(=O)NC1(c2ccccc2)CCN(CCC[C@]2(c3ccc(Cl)c(Cl)c3)CCCN(C(=O)c3ccccc3)C2)CC1 | – | 0.625% [at 19 µM] (inactive)
Clc1ccc(Cn2c(CN3CCCC3)nc3ccccc32)cc1 | inactive | –
c1ccc(-c2ccc(C(c3ccccc3)n3ccnc3)cc2)cc1 (stereo unspecified) | inactive | –
Cc1onc(-c2c(Cl)cccc2Cl)c1C(=O)N[C@@H]1C(=O)N2[C@@H]1SC(C)(C)[C@@H]2C(=O)O | inactive | –
Cc1ccc(N/N=c2\c(=O)cc/c(=N\Nc3ccc(S(=O)(=O)O)cc3)c2=O)c(C)c1 | inactive | –

target: D(2) dopamine receptor (Homo sapiens) (UniProt P14416); assay: Dopamine D2 receptor (DRD2) small molecule agonists, cell-based qHTS assay (AID 1963594); conditions: HEK293-DRD2 cAMP HTRF, agonist mode, 30 min; series mostly up to 92.4 µM; also: nearly all actives have a fitted effect of over 35% in size
Sequence (P14416 whole entry, looked up): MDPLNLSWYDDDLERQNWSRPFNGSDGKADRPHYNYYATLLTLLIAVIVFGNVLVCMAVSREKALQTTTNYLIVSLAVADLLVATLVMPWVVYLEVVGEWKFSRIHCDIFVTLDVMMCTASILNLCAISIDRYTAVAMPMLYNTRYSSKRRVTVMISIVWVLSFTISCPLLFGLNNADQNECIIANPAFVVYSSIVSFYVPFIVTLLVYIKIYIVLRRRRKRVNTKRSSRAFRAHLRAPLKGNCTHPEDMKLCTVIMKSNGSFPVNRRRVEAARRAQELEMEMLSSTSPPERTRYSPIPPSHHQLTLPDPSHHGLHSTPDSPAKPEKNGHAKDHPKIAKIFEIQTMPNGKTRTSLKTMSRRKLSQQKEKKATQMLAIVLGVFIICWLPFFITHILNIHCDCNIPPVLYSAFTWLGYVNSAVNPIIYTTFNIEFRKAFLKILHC
How it was run: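 HEK293 cells stably expressing DRD2 were cultured 24 h at 37 C, then given Ro20-1724 (0.1 mM final) and compounds for 10 min at room temperature. NKH477 (200nM) was then added for 30 min. cAMP was read by HTRF.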

Structure (SMILES) | Potency | activation
COc1ccc(-c2cc(=S)ss2)cc1 | inactive | –
c1cc(CN2CCCCC2)cc(OCCCNc2nc3ccccc3s2)c1 | inactive | –
Cc1ccc(O)c(C(C)(C)C)c1 | inactive | –
Cc1cccc(O)c1N | inactive | –
Cc1cc(O)c2c(c1)C(=O)c1cc(O)cc(O)c1C2=O | inactive | –
O=c1cc(-c2ccc(O)cc2)oc2cc(O)cc(O)c12 | inactive | –
CCCCCCCC/C=C/CCCCCCCC1=NCCN1CCO | inactive | –
CC1=NN(c2cc(Cl)c(S(=O)(=O)O)cc2Cl)C(=O)C1N=Nc1ccc(S(=O)(=O)O)cc1 (stereo unspecified) | inactive | –
CN(C)CC/C=C1\c2ccccc2Sc2ccc(Cl)cc21 | inactive | –
C(=C(c1ccccc1)c1ccccc1)c1ccccc1 | inactive | –
NC(=O)C1(N2CCCCC2)CCN(CCCN2c3ccccc3CCc3ccc(Cl)cc32)CC1 | inactive | –
O=C1c2ccccc2C(=O)c2c(O)c(O)cc(O)c21 | inactive | –
CCOc1ccc2nc3cc(N)ccc3c(N)c2c1 | inactive | –
CC1=NN(c2ccc(S(=O)(=O)O)cc2)C(=O)C1N=Nc1ccccc1 (stereo unspecified) | inactive | –
CNCC[C@@H](Oc1ccccc1C)c1ccccc1 | inactive | –
COc1cc([N+](=O)[O-])ccc1N | inactive | –
Cc1c(C(=O)NN2CCCCC2)nn(-c2ccc(Cl)cc2Cl)c1-c1ccc(Cl)cc1 | inactive | –
CSc1ccc(/C=C2/C(C)=C(CC(=O)O)c3cc(F)ccc32)cc1 | inactive | –
CC(C)C(OC(=O)c1ccccc1)C(C)(C)COC(=O)c1ccccc1 (stereo unspecified) | inactive | –
CN(C)C(=O)NC1(c2ccccc2)CCN(CCC[C@]2(c3ccc(Cl)c(Cl)c3)CCCN(C(=O)c3ccccc3)C2)CC1 | – | -11.2% [at 19 µM] (inactive)
Clc1ccc(Cn2c(CN3CCCC3)nc3ccccc32)cc1 | inactive | –
O=C1CCCCCN1SSN1CCCCCC1=O | inactive | –
CC(COc1ccc(C(C)(C)C)cc1)OS(=O)OCCCl (stereo unspecified) | inactive | –
c1ccc(-c2ccc(C(c3ccccc3)n3ccnc3)cc2)cc1 (stereo unspecified) | inactive | –
Cc1onc(-c2c(Cl)cccc2Cl)c1C(=O)N[C@@H]1C(=O)N2[C@@H]1SC(C)(C)[C@@H]2C(=O)O | inactive | –
Cc1ccc(N/N=c2\c(=O)cc/c(=N\Nc3ccc(S(=O)(=O)O)cc3)c2=O)c(C)c1 | inactive | –
CCCCC(CC)CN1CN(CC(CC)CCCC)CC(C)(N)C1 (stereo unspecified) | inactive | –
